From PubChem BioAssay (EPA / NIEHS)
The source made the active and inactive calls. The calls were made as follows: active = hit-call score of the fitted dose curve at least 0.9, where 1 is the maximum; inactive = score below 0.9.

experiment: CEETOX_H295R_PROG: CeeTox H295R High-throughput Steroidogenesis Assay for Progesterone (PROG) (AID 2283442); conditions: actives raise or lower the signal;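 as to AC50: human H295R adrenal cells primed with 10 µM forskolin before dosing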
Description: CEETOX_H295R is a cell-based, multiplexed-readout assay that uses H295R, a human adrenal gland cell line, with measurements taken at 48 hours after chemical dosing in a 96-well plate.CEETOX_H295R_PROG is one of 23 assay component(s) measured or calculated from the CEETOX_H295R assay. It is designed to make measurements of hormone induction, a form of inducible reporter, as detected with absorbance signals by HPLC-MS-MS technology.Data from the assay component CEETOX_H295R_PROG was analyzed into 1 assay endpoint. This assay endpoint, CEETOX_H295R_PROG, was analyzed with bidirectional fitting relative to DMSO as the negative control and baseline of activity. Using a type of inducible reporter, gain or loss-of-signal activity using HPLC-MS-MS was used to understand synthesis of Progesterone in H295R cell line at 48hr of chemical exposure. To generalize the intended target to other relatable targets, this assay endpoint is annotated to the steroid hormone intended target family, where the subfamily is progestagens.
Cell culture and media preparation procedures were conducted in accordance with OECD Test No. 456 guidelines, with minor modifications. H295R cells (ATCC CRL-2128) were expanded for 5 passages and frozen in batches in liquid nitrogen. Prior to the steroidogenesis assay, H295R cells were thawed and passed at least 4 times. The maximum passage was 10. Cells were maintained in a 1:1 mixture of DMEM/F12 supplemented with 5ml/L ITS+ Premix (BD Bioscience) and 12.5 ml/L Nu-Serum (BD Bioscience). After seeding cells into 96-well plates at 50-60% confluency, cells were allowed to adhere overnight. Prior to chemical testing, culture medium was replaced with 175 uL medium containing 10 uM forskolin to stimulate steroidogenesis for 48 hours. Following prestimulation, forskolin medium was replaced with medium containing test chemical solubilized in DMSO (ensuring a final concentration of 0.1% DMSO). Test chemicals were incubated for 48 hours, then the medium was removed and split into 2 vials containing approximately 75uL each, and stored at -80 C prior to hormone analysis. For steroid quantification, media samples were shipped to OpAns, LLC (Durham, NC) on dry ice, and samples were thawed to room temperature prior to liquid-liquid extraction. Steroid hormones were extracted from media samples using methyl tertbutyl ether (MTBE). An extra derivatization with dansyl chloride was included for estrogen (estrone and estradiol) detection only. Steroid hormones were separated by HPLC, eluted using a reverse phase C18 gradient with electrospray positive ionization, followed by quantification by tandem mass spectrometry (MS/MS). Data were acquired on a MassHunter Workstation Acquisition version B03.01 (Agilent Technologies, Inc.) and processed using MassHunter Quantitative Analysis for QQQ. Accuracy was determined for each hormone analyte from 3 standards to determine upper and lower limits of quantification (ULOQ and LLOQ, respectively) using a 7-point standard curve. Precision and accuracy of the extraction and quantification methods were calculated as the percent relative standard deviation (%RSD) of the spiked standards and percent spiked standard recovered, respectively. The goal was to achieve 100% accuracy (i.e., recover all spiked-in standard at quantification with minimal loss during run time) and good precision (i.e., have %RSD <15% to ensure reproducibility). Test medium was removed following chemical exposure, and cell viability was evaluated in the same wells by MTT. MTT procedures were as follows: after removal of test medium, 500 uL of 0.5 mg/ml of 3-[4,5-dimethylthiazol-2-y]2,5-diphenyltetrazoliumbromide solution was added to the cells. Following a 4-hour incubation at 37 C and 5% CO2 to allow formazan-crystal formation, the MTT solution was removed and blue formazan salt crystals were solubilized using 500uL anhydrous isopropanol with shaking for 20 minutes. Absorbance was read at 570 and 650nm using a Packard Fusion microplate reader. […]

SMILES	AC50	outcome
C#C[C@]1(O)CC[C@H]2[C@@H]3CCC4=Cc5oncc5C[C@]4(C)[C@H]3CC[C@@]21C	0.225 µM (active)	–
O=c1cc(-c2ccccc2)oc2cc(O)cc(O)c12	16.1 µM (active)	–
Cc1cccc(C)c1C	–	inactive
COc1cc2ncnc(Nc3cccc(Cl)c3)c2cc1OC	–	inactive
NC(=O)Nc1ccc(Cl)cc1	–	inactive
Nc1ccc(F)c([N+](=O)[O-])c1	50 µM (active)	–
CC1COc2ccccc2N1C(=O)C(Cl)Cl (configuration not stated)	–	inactive
C=CC(C)(C)O	–	inactive
CC1(C)[C@H](C(=O)OCc2cccc(Oc3ccccc3)c2)[C@@H]1C=C(Cl)Cl	–	inactive
O=C(O)c1ccc([N+](=O)[O-])cc1	–	inactive
CSc1nc(NC2CC2)nc(NC(C)(C)C)n1	–	inactive
C=CCOc1nc(OCC=C)nc(OCC=C)n1	50 µM (active)	–
Nc1cc([N+](=O)[O-])ccc1Cl	–	inactive
O=C(O)C[C@H](O)C[C@H](O)/C=C/c1c(C2CC2)nc2ccccc2c1-c1ccc(F)cc1	0.0233 µM (active)	–
Cc1ccc2n[nH]nc2c1	–	inactive
CC(C)c1cccc(O)c1	–	inactive
c1ccc(CCCc2ccccn2)cc1	50 µM (active)	–
